# Data from PubChem BioAssay AID602441 (National Center for Advancing Translational Sciences (NCATS), 2012).
# Hit rate of the full screen: of about 1,300 compounds, fewer than 10 were called active. Another 9% or so got no clear call; they are omitted. Calls follow the shape of the dose curve; as a rule, active = well fitted curve in the direction sought with a large enough effect; inconclusive = small, poorly fitted or top-dose-only effect, or another doubt; inactive = no such curve, though single readings can be large or run the other way. A selection follows.
# Assay: qHTS for antagonists of the Thyroid Stimulation Hormone Receptor: Hit Validation in Parental Cell Line; as to activity change, negative = inhibition: 0% is about no effect
# Details: parental HEK293 cells lacking TSHR, counter-screen; series mostly up to 56.9 µM; activity change, negative = inhibition: at the top concentration
# Text: The thyroid-stimulating hormone receptor (TSHR) is a member of the 7 trans-membrane-spanning receptor (7TMR) family of cell surface receptors. TSHR-mediated hyperthyroidism is important in thyroid pathology. The development of small molecule antagonists of TSHR may lead to therapeutic approaches for TSHR-mediated hyperthyroidism caused by constitutively activating mutations or stimulating auto-antibodies associated with Graves' disease. Graves' disease is the leading cause of hyperthyroidism and is caused by autoantibodies that stimulate TSHR (TsAbs) causing thyroid growth and unregulated overproduction of thyroid hormones and existing treatments have liabilities (agranulocytosis). In addition, TSHRs are known to be expressed in multiple extrathyroidal tissues including bone, brain, kidney, testis, fat and cells of the immune system but the role of the TSHR in these tissues is not clear. Therefore, TSHR antagonists/inverse agonists could be used as probes of extrathyroidal TSHR function. Finally, TSHR inverse agonists, which are a subclass of antagonists that inhibit agonist-independent (or basal or constitutive) TSHR signaling, could be used to inhibit TSH-independent signaling in patients with recurrent or metastatic thyroid cancer who are receiving thyroid hormone to suppress TSH.
# In collaboration between scientist from the NCGC and the NIDDK, a miniaturized HTRF high-throughput screen was developed. It's a cell based assay, where an anti cAMP antibody contains a fluorescent cryptate tag (excitation 337 nm; emission 620 nm) and the acceptor is cAMP-d2 (excitation 620 nm; emission 665 nm). When antibody and cAMP-d2 interact and are excited by a 337 nm light, a FRET occurs resulting in emission at 665 nm. The assay is competition between cAMP-d2 and cAMP (from the cell lysate). The homogeneous protocol allows for one step dispense after stimulation that is automation friendly. This is a hit validation assay in a counterscreen using parental HEK 293 cells lines.
# NIH Chemical Genomics Center [NCGC]
# NIH Molecular Libraries Probe Centers Network [MLPCN]
# Assay Provider: Marvin Gershengorn, NIDDK
# An anti cAMP antibody contains a fluorescent cryptate tag (excitation 337 nm; emission 620 nm) and the acceptor is cAMP-d2 (excitation 620 nm; emission 665 nm). When antibody and cAMP-d2 interact and are excited by a 337 nm light, a FRET occurs resulting in emission at 665 nm. The assay is competition between cAMP-d2 and cAMP (from the cell lysate). The homogeneous protocol allows for one step dispense after stimulation that is automation friendly. This assay uses parental HEK-EM 293 cells
# Potency is read from the fitted curve at half-maximal effect.
Compound,"activity change, negative = inhibition",Potency
CCOC(=O)c1c(-c2ccccc2)csc1NC(=O)CSc1nnnn1C,-6.89% (inactive),–
Fc1ccc(/C=C2\CCCC3=C2Nc2ncnn2C3c2ccc(F)cc2)cc1 (configuration not stated),0.901% (inactive),–
CSc1cnn(Cc2ccccc2)c(=O)c1SCc1ccccc1,-0.181% (inactive),–
Cc1cc(=O)[nH]c(SCC(=O)Nc2ccc(Br)cc2)c1C#N,-3.68% (inactive),–
Clc1cc(Cl)c(OCc2nc(-c3ccccn3)no2)cc1Cl,-4.07% (inactive),–
Cc1cc2c(NCc3ccccc3)ncnc2s1,-0.667% (inactive),–
Cc1ccc(C(=O)Nc2nc(-c3ccc(F)cc3)cs2)o1,-5.7% (inactive),–
CCCCCC/C(C)=C1/SC(=S)NC1=O,-0.358% (inactive),–
Cc1ccc(C)c(C(=O)OCC(=O)Nc2cccc(S(=O)(=O)N3CCCCC3)c2)c1,-4.33% (inactive),–
Cc1ccccc1Oc1cc(-n2ncc(Cl)c(Cl)c2=O)ncn1,7.91% (inactive),–
CC(=O)c1ccc(N2CCN(C(=S)Nc3ccc(Oc4ccccc4)cc3)CC2)cc1,-1.07% (inactive),–
COc1ccc(NS(=O)(=O)c2cccc(NC(=O)C3=NN(c4ccccc4)C(=O)CC3)c2)cc1,-3.01% (inactive),–
N#C/C(=C(/O)COC(=O)c1ccc(C#N)cc1)c1nc2ccccc2s1,-2.37% (inactive),–
CCN(Cc1ccccc1)c1ccc(/C=N/NC(=O)c2cccc(S(=O)(=O)N3CCOCC3)c2)cc1,0.0222% (inactive),–
O=C(NCCc1ccccc1)C(=O)NCC1OCCCN1S(=O)(=O)c1cc(F)ccc1F (configuration not stated),2.75% (inactive),–
COc1ccc(C(=O)/C(=C\c2ccco2)N2C=CC=CC2=C(C#N)C#N)cc1,-3.62% (inactive),–
N#C/C(=C\c1ccc(Oc2ccc(C(F)(F)F)cc2[N+](=O)[O-])cc1)c1nc2ccccc2[nH]1,-3.12% (inactive),–
Cc1cccc(NC(=O)C2C3CCC4C(CCC32)C4(Cl)Cl)c1 (configuration not stated),-1.11% (inactive),–
COc1ccc(S(=O)(=O)N2CCN(c3cccc(C)c3C)CC2)cc1,-1.34% (inactive),–
CN(C)S(=O)(=O)c1ccc(N2CCN(S(=O)(=O)c3ccc(F)cc3)CC2)c(Cl)c1,1.41% (inactive),–
O=C(COc1ccccc1/C=C1\SC(=S)NC1=O)Nc1ccc(F)cc1,-2.81% (inactive),–
COc1ccc(/C=C2/SC(=S)NC2=O)cc1OCc1ccccc1,-11.5% (inactive),–
COc1ccc(C(=O)Nc2ccc(Cl)c(S(=O)(=O)Nc3ccccc3OC)c2)cc1,-5.92% (inactive),–
Cc1ccc(CN2CCc3c(OCc4ccc(F)cc4)cccc3C2=O)cc1,-2.57% (inactive),–
Cc1ccccc1CS(=O)(=O)c1ncc(Cl)c(C(=O)Nc2ccc(F)cc2)n1,-4.75% (inactive),–
C=CCn1c(SCC(=O)c2cccs2)nc2sc(CC)cc2c1=O,-6.19% (inactive),–

Compound,"activity change, negative = inhibition",Potency
Cc1ccc(C2(c3ccc(C)cc3)CC2C(=O)Nc2ccc([N+](=O)[O-])cc2O)cc1 (configuration not stated),-4.43% (inactive),–
CN(c1ccc(OCC(=O)Nc2nc3ccccc3s2)cc1)S(=O)(=O)c1ccccc1,-12.7% (inactive),–
COc1ccc(-c2csc(/C(C#N)=C\c3ccc(O)c([N+](=O)[O-])c3)n2)cc1OC,-6.65% (inactive),–
COc1ccc(NC(=O)/C(Cl)=C(/Cl)S(=O)(=O)Cc2ccccc2)cn1,-9.15% (inactive),–
COc1cc(/C=C(\C#N)c2nc3ccccc3s2)cc([N+](=O)[O-])c1O,-6.23% (inactive),–
COc1ccc(-c2c(C(F)(F)F)[nH]n3c(=O)cc(-c4ccccc4)nc23)cc1,-6.45% (inactive),–
Cc1ccc(C(=O)COC(=O)CCN2C(=O)C3C4CCC(C4)C3C2=O)cc1[N+](=O)[O-] (configuration not stated),0.395% (inactive),–
CC(Oc1ccc(Cl)cc1Cl)C(=O)Nc1cccnc1 (configuration not stated),2.55% (inactive),–
COc1cccc(C(=O)Nc2ccc(NC(=O)C3CCCCC3)nc2)c1,-5.39% (inactive),–
Cc1ccc2nc(NC(=O)C3CCN(S(=O)(=O)c4cc([N+](=O)[O-])ccc4Cl)CC3)sc2c1,-2.06% (inactive),–
Cc1ccc(OCc2cc(C(=O)NC3CCCCC3)no2)cn1,-0.0859% (inactive),–
O=S(=O)(c1ccc(Cl)cc1)N1CCN(c2ncnc3sccc23)CC1,-4.26% (inactive),–
Cc1ccc(OCCSc2ncccn2)c(C)c1,1.66% (inactive),–
N#C/C(=N\Nc1ccc(S(=O)(=O)N2CCCCCC2)cc1)C(N)=S,-4.32% (inactive),–
COc1ccc(-c2csc3ncnc(N4CCN(S(=O)(=O)c5cccs5)CC4)c23)cc1,0.325% (inactive),–
COc1ccc(-c2csc(NC(=O)c3ccccc3NS(=O)(=O)c3ccc(C)cc3)n2)cc1,-5.21% (inactive),–
CCCOc1ccc(CSc2nc3ccccc3[nH]2)cc1,2.29% (inactive),–
Cc1ccc(NC(=O)c2ccccc2NS(=O)(=O)c2ccc(F)cc2)cc1S(=O)(=O)N1CCCCC1,-5.23% (inactive),–
Cc1cc(C)c(-c2csc(NC(=O)/C=C/c3cccs3)n2)c(C)c1,-0.163% (inactive),–
O=C(COC(=O)c1ccccc1SCC(=O)N1CCCC1)Nc1ccccc1,1.31% (inactive),–
Cc1c(Nc2cc(Cl)c3nonc3c2[N+](=O)[O-])c(=O)n(-c2ccccc2)n1C,-9.16% (inactive),–
O=C(O)c1cccc(NC2=C(Cl)C(=O)c3ccccc3C2=O)c1,-14.8% (inactive),–
CCOc1ccc(-c2csc(/C(C#N)=C\c3ccc(O)c([N+](=O)[O-])c3)n2)cc1,-9.37% (inactive),–
N#Cc1c(C(F)(F)F)cc(-c2ccc(Cl)cc2)[nH]c1=O,-0.329% (inactive),–
Cc1cc(NC(=O)c2cccc(S(=O)(=O)N3CCOCC3)c2)c2ccccc2n1,1.33% (inactive),–
Cc1cccc(OCCCCc2c(C)n[nH]c2C)c1C,-0.678% (inactive),–

Compound,"activity change, negative = inhibition",Potency
C=CC(C)(C)c1c2occc2c(O)c2ccc(=O)oc12,-4.53% (inactive),–
Cc1ccc(NC(=O)COc2cccc3c2OC(C)(C)C3)c(O)c1,-0.793% (inactive),–
O=C(Nc1nc(-c2cccs2)c(-c2cccs2)s1)C1CCCC1,-9.24% (inactive),–
O=[N+]([O-])c1ccc(NC(=S)NCCc2ccc(F)cc2)cc1,-7.64% (inactive),–
Cc1occc1-c1nnc(SCC(=O)Nc2nc(C(C)(C)C)cs2)o1,0.133% (inactive),–
COc1ccc(OC)c2c1C(=O)C(Cl)=C(Cl)C2=O,-19.3% (inactive),–
CCCc1ccc(-c2c(C)sc(NC(=O)c3ccnn3C)c2C#N)cc1,-6.47% (inactive),–
Cc1ccc(C)c(S(=O)(=O)N2CCN(C(=O)C3CCN(c4ncnc5sc(C)c(C)c45)CC3)CC2)c1,-5.61% (inactive),–
Cc1cccc(N(C(=O)c2nsc(Cl)c2Cl)C(C(=O)NC2CCCC2)c2ccc(O)cc2)c1C (configuration not stated),-4.34% (inactive),–
Cc1noc(C)c1COc1ccccc1C(=O)N(C)Cc1ccc(C(C)(C)C)cc1,-3.32% (inactive),–
CC1CCC(C(C)C)C(OC(=O)Cn2c(-c3ccccc3)[n+](C)c3ccccc32)C1 (configuration not stated),2.05% (inactive),–
CCCOc1ccc(-c2cc(C(=O)NCC3CCCO3)c3ccccc3n2)cc1 (configuration not stated),4.51% (inactive),–
O=C(Nc1cccc(S(=O)(=O)N2CCCCC2)c1)c1ccc2c(=O)n3c(nc2c1)CCCCC3,-8.03% (inactive),–
O=S(=O)(Nc1cccnc1)c1cc(Cl)ccc1Cl,2.38% (inactive),–
CCOc1ccc(NS(=O)(=O)c2cc(NC(=O)c3cccc(C)c3)ccc2Cl)cc1,3.25% (inactive),–
O=C(c1ccco1)N1CCN(c2ncnc3c2nnn3Cc2ccccc2Cl)CC1,-8.18% (inactive),–
COc1ccccc1NS(=O)(=O)c1cc(NC(=O)c2ccc3c(c2)OCCO3)ccc1C,-1.4% (inactive),–
CCOC(=O)c1c(NC(=O)/C=C/C(=O)O)sc(C)c1-c1ccc(F)cc1,1.17% (inactive),–
O=[N+]([O-])c1ccc(S(=O)(=O)c2ccccc2)nc1,-8.08% (inactive),–
COCCn1nnnc1C(c1cccs1)N1CCN(c2cc(C)ccc2C)CC1 (configuration not stated),-0.758% (inactive),–
CCn1c(=NC(=O)CSC(C)=O)sc2ccccc21,0.315% (inactive),–
Cc1cc2cc(CCNC(=O)c3ccc(S(=O)(=O)N4CCCC4)cc3)c(=O)[nH]c2cc1C,-7.69% (inactive),–
CC[n+]1ccc(/C=C/c2ccc(N(C)C)cc2)c2ccccc21,–,26.9 µM (active)
Cc1cc(Br)ccc1OCC(=O)NC1CCCC1,3.22% (inactive),–
CCOc1cc(/C=C/c2ccc3cccc([N+](=O)[O-])c3n2)ccc1OCC(=O)N(C)C,0.169% (inactive),–
COc1ccc(C(=O)N2CCN(c3ccc([N+](=O)[O-])c(NCCc4ccc(OC)c(OC)c4)c3)CC2)cc1,-1.33% (inactive),–

Compound,"activity change, negative = inhibition",Potency
CCN(CC)c1ccc2nc3ccccc3[n+](CC)c2c1,–,13.5 µM (active)
COc1ccc(C(=O)c2ccccc2)c2c(O)ccc(C(=O)c3ccccc3)c12,-1.57% (inactive),–
N#C/C(=N/Nc1ccc(OC(F)(F)F)cc1)C(N)=S,-5.72% (inactive),–
COc1ccc(CNC(=O)C(c2ccco2)N(C(=O)c2snc(C(N)=O)c2N)c2cccc(OC)c2)cc1 (configuration not stated),1.19% (inactive),–
COc1ccc2nc(C)cc(N3CCN(S(=O)(=O)c4ccccc4F)CC3)c2c1,-1.34% (inactive),–
CS(=O)(=O)c1ccc(C(=O)OCC(=O)NC(=O)C2CCCCC2)cc1[N+](=O)[O-],0.578% (inactive),–
COc1ccc(-c2nc(NC(=O)c3cc(C(C)(C)C)nn3C)sc2C)cc1,-7.16% (inactive),–
Cc1ccc(-n2c(Cl)c(Cl)nc(Cl)c2=O)cc1,-20.4% (inactive),–
O=C1c2ccccc2C(=O)N1CCCCSc1nnnn1-c1ccccc1,2.18% (inactive),–
Cc1nc2ncnn2c(N2CCCC(C(=O)Nc3ccccc3Br)C2)c1C (configuration not stated),5.02% (inactive),–
Clc1ccc2c(c1)-c1nnc(Br)n1-c1ccccc1S2,6.35% (inactive),–
CCCCOc1ccc(/C=N/Nc2cc(N3CCOCC3)nc(C)n2)cc1,-18.4% (inactive),–
O=C(Nc1ccn(Cc2ccccc2F)n1)c1ccc(COc2ccccc2Cl)cc1,-9.46% (inactive),–
COc1ccc(Cn2nnnc2C(C(C)C)N2CCN(c3ccccc3OC)CC2)cc1 (configuration not stated),-3.62% (inactive),–
O=[N+]([O-])c1ccc(NC(=S)NCc2ccc(F)cc2)cc1,-9.76% (inactive),–
Cc1ccc(-c2csc(NC(=O)c3ccc4c(=O)n5c(nc4c3)CCCCC5)n2)cc1,-9.13% (inactive),–
CC(C)C(C)NC(=O)COc1ccc(Sc2ccc(OCC(=O)NC(C)C(C)C)cc2)cc1 (configuration not stated),-0.802% (inactive),–
Cc1ccc(NC(=O)C(C)c2ccc(-c3ccccc3)c(F)c2)cc1 (configuration not stated),0.0015% (inactive),–
CCOC(=O)c1cc(C(=O)Nc2sc3c(c2C#N)CCCC3)nn1C,3.84% (inactive),–
O=C(NCc1ccc2c(c1)OCO2)C12CN(Cc3ccccc3)CC1C(c1cccc([N+](=O)[O-])c1)=NO2 (configuration not stated),4.74% (inactive),–
N#Cc1ccc(CN2CCN(C(=O)c3ccc(S(=O)(=O)N4CCCCCC4)cc3)CC2)cc1,-5.72% (inactive),–
Cc1cc(C)c(S(=O)(=O)c2c(C)cccc2C)c(Cl)n1,-1.36% (inactive),–
CCN(CC)S(=O)(=O)c1cccc(C(=O)/C=C2/N(C)c3ccccc3C2(C)C)c1,-8.84% (inactive),–
O=C(c1cc(COc2cccc3cnccc23)on1)N1CCCC(CCCO)C1 (configuration not stated),-1.72% (inactive),–
